Measurements: PubChem BioAssay (NCATS)
Inconclusive results are not listed. Entries that show only a call come without a potency. Activity calls are given as the source filed them. Calls come from the whole dose curve; as a rule, active = well fitted inhibition curve with a large enough effect; inconclusive = small, poorly fitted or top-dose-only effect; inactive = flat fitted curve, though single readings scatter.

molecular target: Glutathione peroxidase 1 (Homo sapiens) (UniProt P07203); test: Primary qHTS Assay for Inhibitors of Recombinant Selenoprotein Glutathione Peroxidase 1 (GPX1) (AID 1845191); conditions: recombinant GPX1, GR-coupled NADPH fluorescence, 15 min; series mostly up to 48.8 µM; note: nearly all actives have a fitted effect of over 65% in size
Sequence (P07203 whole entry, looked up): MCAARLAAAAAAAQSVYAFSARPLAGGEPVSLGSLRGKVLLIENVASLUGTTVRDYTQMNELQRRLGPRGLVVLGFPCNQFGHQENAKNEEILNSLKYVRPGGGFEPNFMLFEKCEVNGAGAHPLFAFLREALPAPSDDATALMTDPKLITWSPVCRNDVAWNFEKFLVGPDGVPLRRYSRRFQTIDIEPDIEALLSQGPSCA
From the text: Assay Provider: Elias S.J. Arner MD PhD.
Department of Medical Biochemistry and Biophysics
Karolinska Institutet, Solna, Stockholm, Sweden
Selenoprotein glutathione peroxidases (GPX), like the ubiquitously expressed GPX1 and the ferroptosis modulator GPX4, enact their antioxidant activities by reducing hydroperoxides using glutathione. […] GPX1 and GPX4 inhibitors have thus shown promise as anti-cancer agents. Existing inhibitors are often promiscuous, or modulate GPX activity only indirectly, so novel direct inhibitors identified through screening against GPX1 and GPX4 could be valuable. Here, we developed optimized glutathione reductase (GR)-coupled GPX assays for the biochemical high-throughput screen (HTS) of almost 12,000 compounds with known mechanisms of action. Initial hits were triaged using a GR counter-screen, assessed for isoform specificity using a separate GPX2 assay, and were assessed for general selenocysteine-targeting activity using a thioredoxin reductase (TXNRD1) assay. With this suite of assays, we identified novel GPX1/GPX2- and GPX4-specific inhibitors and can here present a validated pipeline for future discovery research for selenoprotein-targeting agents.
SEQUENCE No. (e.g., 1, 2, 3, etc.); […] (e.g., Cells, Incubation, Reagent, etc.); VALUE; DESCRIPTION.
1; Reagent 1; 3 uL; GPx1 enzyme or no enzyme control in 1536-well, black, solid Greiner assay plate.
2; Compound; 25 nL; Kalypsis pin tool (Wako USA) equipped with a 1536-well pin head.
3; Incubation; 30 min; room temperature.
4; Reagent 2; 1 uL; 10 nM GPX1, 1 mM GSH, 0.5 mM CHP, 0.5 mM NADPH, 100 nM GR, 0.01% BSA substrate
5; Detection; Fluorescence; ViewLux microplate reader, excitation 340 nm and emission 450 nm.
6; Incubation; 15 min; room temperature.
7; Detection; Fluorescence; ViewLux microplate reader, excitation 340 nm and emission 450 nm.
NOTES (numbers refer to Sequence numbers above)
1. 3 uL of 16.66 nM GPX1 and 0.016% BSA in assay buffer (50 mM Tris-HCl, 2 mM EDTA (pH 7.5), 150 mM NaCl) was added to columns 3-48 of 1536-well assay plates using a BioRAPTR Flying Reagent Dispenser (Let's Go Robotics (LGR), Carlsbad, CA). A no-enzyme control (0.01% BSA in TES assay buffer) was added to columns 1-2.
2. 25 nL of test compounds and DMSO controls were added to each well with a pin tool (Kalypsys).
3. The assay plates were incubated for 30 minutes at room temperature.
4. 1 uL of master mix (500 nM glutathione reductase (GR), 5 mM reduced glutathione (GSH), 2.5 mM NADPH in assay buffer) was added. 1 uL of cumene hydroperoxide (CHP) ([2.5 mM] in 50% EtOH) was then added within 5 minutes to initiate the reaction. Final concentrations were: 10 nM GPX1, 1 mM GSH, 0.5 mM CHP, 0.5 mM NADPH, 100 nM GR, 0.01% BSA.
5. Initial fluorescence readout (t=0) at 340/450 nm was measured using a ViewLux multimodal detector (PerkinElmer, Waltham, MA).
7. Endpoint fluorescence readout (t=15) at 340/450 nm was measured 15 min after room temperature incubation.

Compound | Potency
CCN(CC)C(=O)c1ccc(C2=CC3(CCNCC3)Oc3cccc(O)c32)cc1 | inactive
N=c1c2c(-c3ccccc3)c(-c3ccccc3)n(Cc3ccccc3)c2ncn1C1CCC(O)CC1 (stereo not given) | inactive
NC(CP(=O)(O)O)C(=O)O (stereo not given) | inactive
CCCN(CCC)[C@@H]1CCc2ccc(O)cc2C1 | inactive
NC(=O)CN1CC(O)CC1=O (stereo not given) | inactive
CC(C)N(CCNC(=O)CN1CCCC1=O)C(C)C | inactive
C[N+](C)(C)CC(=O)O | inactive
CC(C)[C@H]1C(=O)N[C@H](CO)Cc2c[nH]c3cccc(c23)N1C | inactive
C[N+]1(C)C2CCC1CC(OC(=O)C(CO)c1ccccc1)C2 (stereo not given) | inactive
C1CCC(NC2CCCCC2)CC1 | inactive
O=C(NCC1CCOCC1)c1cnc(Nc2ccc(Cl)cc2Cl)nc1C(F)(F)F | inactive
CCN1C[C@]2(OC(=O)c3ccccc3NC(C)=O)CC[C@H](OC)[C@@]34[C@H]5CC6[C@@H](OC)C[C@](O)(C(C[C@@H]23)[C@@H]14)[C@@]5(O)[C@@H]6OC | inactive
NC(=NCCC[C@H](N)C(=O)O)N[N+](=O)[O-] | inactive
CS(=N)(=O)CC[C@H](N)C(=O)O (stereo not given in full) | inactive
O=[N+]([O-])c1ccc([As](=O)(O)O)cc1 | inactive
CN1C2CCC1CC(OC(=O)c1cc(Cl)cc(Cl)c1)C2 (stereo not given) | inactive
c1ccc(C2(c3ccccc3)CC2C2=NCCN2)cc1 (stereo not given) | inactive
O=C(Nc1ccncc1)C(=O)c1cn(Cc2ccc(Cl)cc2)c2ccccc12 | inactive
Cc1[nH]nc2ccc(-c3cncc(OC[C@@H](N)Cc4c[nH]c5ccccc45)c3)cc12 | inactive
COc1cc(C(O)CN)ccc1O (stereo not given) | inactive

Compound | Potency
COc1ccc(C(=O)c2c(C)n(CCN3CCOCC3)c3cc(I)ccc23)cc1 | inactive
COC1=C[C@@H]2[C@@H]3Cc4ccc(OC)c(O)c4[C@]2(CCN3C)CC1=O | inactive
CC(=O)Nc1ccc(OC[C@](C)(O)C(=O)Nc2ccc([N+](=O)[O-])c(C(F)(F)F)c2)cc1 | inactive
CCCCc1ccc(C(=O)O)nc1 | inactive
CC(C)(C)NC[C@H](O)c1ccc(O)cc1Cl | inactive
CC(C)NC(C)Cc1ccc(I)cc1 (stereo not given) | inactive
Cn1cnc(CCN)c1 | inactive
S=C(NC1CCCCC1)N1CCC(c2cnc[nH]2)CC1 | inactive
COC(=O)c1cncn1C(C)c1ccccc1 (stereo not given) | inactive
C[C@@H]1O[C@H](C[N+](C)(C)C)C[C@H]1O | inactive
C/C=C(/C)C(=O)O[C@H]1C(C)=C2[C@H]([C@@H]1OC(=O)CCCCCCC)[C@@](C)(OC(C)=O)C[C@H](OC(=O)CCC)[C@@]1(O)[C@H]2OC(=O)[C@@]1(C)O | inactive
Cc1ccccc1-n1c(Cn2ncc3c(N)ncnc32)nc2cccc(C)c2c1=O | inactive
O=C(N[C@H]1CN2CCC1CC2)c1ccc(Cl)cc1 | inactive
NC1=NC(=O)N2CC12 (stereo not given) | inactive
CCCN1CCO[C@@H]2c3cc(O)ccc3OC[C@H]21 | inactive
Clc1ccccc1C(c1ccccc1)(c1ccccc1)n1cccn1 | inactive
CC(C)(O)C(=O)Nc1ccc([N+](=O)[O-])c(C(F)(F)F)c1 | inactive
NC1CC1c1ccccc1 (stereo not given) | inactive
CC1=NN=C(c2ccc(N)cc2)c2cc3c(cc2C1)OCO3 | inactive
O=C(O)CNC(=O)c1c(O)c2ccccc2n(Cc2ccccc2)c1=O | inactive
